According to paper PMC4336329 (PLoS ONE, 2015):
Screen size: about 310,000 compounds; about 14,000 (4.5%) showed an effect of 50% or more. The effect is printed as a negative number. This is one part of a sample in which strong results are shown more often than they occur.

Molecular target: human ether-à-go-go-related gene (hERG) potassium channel (human, UniProt Q12809)
Test: primary screen, population patch clamp on CHO cells stably expressing hERG; higher = less effect of the substance
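Also: peak tail current of the secondary pulse compared with the same well before compound.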

Chain of human ether-à-go-go-related gene (hERG) potassium channel (Q12809 whole entry, looked up): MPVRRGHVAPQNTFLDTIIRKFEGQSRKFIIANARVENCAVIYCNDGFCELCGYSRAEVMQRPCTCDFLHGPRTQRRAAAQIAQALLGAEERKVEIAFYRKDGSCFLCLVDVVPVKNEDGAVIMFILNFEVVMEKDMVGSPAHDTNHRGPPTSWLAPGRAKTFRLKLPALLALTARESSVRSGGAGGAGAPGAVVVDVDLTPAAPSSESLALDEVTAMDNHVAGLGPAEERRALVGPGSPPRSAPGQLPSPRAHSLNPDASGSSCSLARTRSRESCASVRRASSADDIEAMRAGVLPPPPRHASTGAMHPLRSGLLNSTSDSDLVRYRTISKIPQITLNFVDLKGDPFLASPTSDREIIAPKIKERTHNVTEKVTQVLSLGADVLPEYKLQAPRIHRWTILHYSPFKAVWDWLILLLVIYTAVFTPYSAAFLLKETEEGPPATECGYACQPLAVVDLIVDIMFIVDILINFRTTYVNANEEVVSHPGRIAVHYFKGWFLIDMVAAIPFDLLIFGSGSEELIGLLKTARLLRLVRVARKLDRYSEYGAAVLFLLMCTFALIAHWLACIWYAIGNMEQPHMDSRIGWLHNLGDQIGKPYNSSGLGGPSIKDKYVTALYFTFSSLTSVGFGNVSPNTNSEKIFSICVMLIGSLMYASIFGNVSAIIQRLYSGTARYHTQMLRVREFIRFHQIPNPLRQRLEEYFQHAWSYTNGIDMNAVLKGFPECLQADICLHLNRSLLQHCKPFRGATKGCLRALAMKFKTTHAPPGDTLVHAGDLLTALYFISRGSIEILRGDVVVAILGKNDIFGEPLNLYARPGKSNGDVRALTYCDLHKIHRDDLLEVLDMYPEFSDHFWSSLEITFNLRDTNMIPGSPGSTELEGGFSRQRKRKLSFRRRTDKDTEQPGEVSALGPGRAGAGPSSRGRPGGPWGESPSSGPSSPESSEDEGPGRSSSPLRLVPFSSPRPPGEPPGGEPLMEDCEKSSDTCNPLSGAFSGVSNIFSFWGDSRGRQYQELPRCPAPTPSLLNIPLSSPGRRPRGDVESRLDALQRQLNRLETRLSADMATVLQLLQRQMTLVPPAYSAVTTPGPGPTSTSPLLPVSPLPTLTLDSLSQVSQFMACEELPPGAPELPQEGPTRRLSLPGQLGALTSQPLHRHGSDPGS

SMILES	hERG current change (%, negative = inhibition) at 10uM [%]
CN(Cc1ccco1)S(=O)(=O)c1ccc(CN2C(=O)c3cccnc3C2=O)s1	-63.4
Cc1onc(-c2c(F)cccc2Cl)c1C(=O)c1ccccc1O	-0.367
c1ccc(-c2nnc(CSc3nnc(-c4ccncc4)n3Cc3ccco3)o2)cc1	-29.8
CC(NC(=O)c1ccc(CS(C)(=O)=O)cc1)c1ccc(-n2ccnc2)cc1 (stereo not drawn)	-1.32
COC(=O)c1ccc(NC(=S)N2CCN(C(=O)c3ccco3)CC2)cc1	-4.94
COc1ccc(-c2nc3cc(C)ccn3c2NCc2ccc3c(c2)OCO3)cc1	-67.5
COC(=O)c1c(NC(=O)COC(=O)C2CCC2)sc(C)c1C	-13.4
CC1CCc2cc(F)ccc2N1C(=O)c1ccncc1 (stereo not drawn)	7.7
CCOC(=O)N1CCN(Cc2cn[nH]c2-c2cc3ccccc3o2)CC1	-34.4
CCCCN1C2CCCC1CC(NC(=O)c1cccc(OC)c1)C2 (stereo not drawn)	-19.3
C[C@]12CC[C@@H]3c4ccc(O)cc4CC[C@H]3[C@@H]1CC[C@@H]2OC(=O)CCC1CCCC1	14
CS(=O)(=O)Nc1ccc(C(=O)N2CCN(c3ccccc3)CC2)cc1	-61.9
CCC1CCCCN1CCCNC(=O)c1ccc2c(c1)NC(=O)CS2 (stereo not drawn)	4.27
Cc1ccc2[nH]c3c(N4CCOCC4)ncnc3c2c1	-0.757
O=C(O)Cn1nc2c3c(cccc3c1=O)-c1ccccc1-2	8.18
COC(=O)C1C2C=CC3(CN(c4cccc(Cl)c4)C(=O)C13)O2 (stereo not drawn)	2.49
Clc1ccc(SCCOCCN2CCCCC2)cc1.O=C(O)C(=O)O	-82
O=C(Cn1c(C(=O)NCC2CCCO2)cc2sccc21)c1ccccc1 (stereo not drawn)	-3.47
COc1ccc2[nH]c(=O)c(CN(Cc3cccnc3)C(=O)Nc3ccccc3)cc2c1	-54.6

SMILES	hERG current change (%, negative = inhibition) at 10uM [%]
COc1ccc(S(=O)(=O)N2CCCCCC2)cc1C(=O)N(C)Cc1c(F)cccc1Cl	-49.8
CC1(C)Cc2c(cnn2-c2ccc(F)cc2)C(NC(=O)CCN2CCCC2=O)C1 (stereo not drawn)	5.01
Cc1ccc(SCCC(=O)NCc2ccco2)cc1	-3.96
CCN(CC)S(=O)(=O)c1ccc(N2CCCCC2)c(NC(=O)c2ccncc2)c1	-29.5
COc1ccc(OCCN2CCN(C(=O)c3ccc(OC)cc3)CC2)cc1	-87.2
COc1cccc2[nH]c3c(N4CCc5ccccc5C4)ncnc3c12	4.69
O=C1c2ccccc2C(=O)N1CCCc1c[nH]c2ccc(Cl)cc12	-19.3
Nc1nnc(Cc2cccc(Br)c2)s1	3.51
COc1ccc(C(=O)Nc2ccnn2C2CCN(C(=O)c3cccnc3)CC2)cc1	12.3
CCC(C)(C)C1CCc2c(sc(NC(=O)c3ccccc3C(=O)O)c2C#N)C1 (stereo not drawn)	10.3
O=C(N/N=C\c1ccc[nH]1)c1cncc(Br)c1	3.82
C=C(C)Cn1c(C2CC(=O)N(c3ccccc3F)C2)nc2ccccc21 (stereo not drawn)	-27
CN1CCN(Cc2cccc(Oc3ccc(Cl)cc3)c2)CC1	1.98
CC1CCc2c(sc(NC(=O)C(=O)NCc3ccco3)c2C#N)C1 (stereo not drawn)	-66.3
CCOC(=O)C(C(=O)NCC1CCCO1)C1CCCCC1 (stereo not drawn)	12
Clc1cccc(-c2sc(Nc3ccccc3)n[n+]2-c2ccccc2)c1Cl.[Cl-]	5.53
Br.CC(C)(C)C(=O)Cn1c(NCCCO)nc2ccccc21	-7.81
C#Cc1ccc([C@H]2C=C(C(=O)N3CCN(Cc4ccccc4)CC3)O[C@@H](OCC)[C@@H]2CCCO)cc1	-19.6
CCN(c1ccc(NS(=O)(=O)c2cc(Cl)ccc2Cl)cc1)C(C)C	-0.282

SMILES	hERG current change (%, negative = inhibition) at 10uM [%]
Cc1cc(C)cc(NC(=O)c2cc(C)nn2C)c1	0.0741
Cc1cc(C)n(C(=O)c2cccc([N+](=O)[O-])c2)n1	-5.46
CC(=O)Nc1ccc2c(COC(=O)CC3Sc4ccccc4NC3=O)cc(=O)oc2c1 (stereo not drawn)	-9.75
COc1ccc(-c2cn(CC3CCCCC3)nn2)cc1	15.3
CCC(C)NC(=O)CSC1=Nc2ccccc2C2=NC(CCC(=O)NCc3ccco3)C(=O)N12 (stereo not drawn)	-1.01
O=C(CCNC(=O)c1ccc([N+](=O)[O-])cc1)NC1CCCCCC1	-25.3
Nc1nc(SCC(=O)Nc2ccc(Oc3ccccc3)cc2)n[nH]1	-4.09
CN(C)CCNC(=O)Cn1ccc2cc(S(=O)(=O)N3CCCCC3)ccc21	8.47
COC(=O)N1CCN(c2ccc(Cl)c(Cl)c2)CC1	-1.86
O=C(NCCCN1CCc2ccccc2C1)Nc1ccc(Br)cc1	-71.7
COc1ccc(-n2c3c(cc(C(=O)N4CCC(C)CC4)c2=O)C(=O)CC(C)(C)C3)cc1	-2.69
O=C(c1ccc(CNS(=O)(=O)c2ccccc2)cc1)N1CCC2(CC1)OCCO2	-4.16
Cc1ccc(Nc2nc(NCCCN3CCOCC3)nc(N)c2[N+](=O)[O-])cc1	-66.1
Cc1nc2ccccc2c(=O)n1Cc1ccc([N+](=O)[O-])cc1	-74.4
Cc1ccc(CNC(=O)C23CN(Cc4ccccc4)CC2C(c2ccc([N+](=O)[O-])cc2)=NO3)o1 (stereo not drawn)	-49.6
O=C(c1cccc(S(=O)(=O)N2CCCCCC2)c1)N1CCN(c2ccccc2F)CC1	-58
COCC(C)n1c(C)cc(C(=O)CSc2cc(C)c3ccccc3n2)c1C (stereo not drawn)	4.64
COC(=O)C1=NN(c2cccc(C)c2)C2C(=O)N(c3ccccc3OC)C(=O)C12 (stereo not drawn)	-4.79
CC(=O)OC1(c2ccccc2)CCN(C)CC1(C)C.Cl (stereo not drawn)	35.4
